Compounds with a hit are over-represented: about 19% of the library has one in this group of screens.
HT1080 IDH1KD tx – qHTS for induction of synthetic lethality in tumor cells producing 2HG: qHTS for the HT-1080-IDH1KD cell line; Potency, µM (top dose mostly 46.1 µM), hits mostly cytotoxic; actives 2% (n = 360,000); HT-1080 IDH1 knockdown viability, ATP luminescence, 48 h
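Knockdown cells (IDH1KD HT-1080) received compounds 2 h after plating at 750 cells/well and were kept 48 h at 37 °C in 5% FBS RPMI. A CellTiter-Glo luminescence read gave % activity for curve fitting.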
DT40 TDP1 CPT – qHTS for Inhibitors of human tyrosyl-DNA phosphodiesterase 1 (TDP1): qHTS in cells in presence of CPT | chicken DT40 Tdp1-/-;hTDP1 cells + 20 nM CPT, ATP luminescence, 48 h | Potency, µM (highest dose often 46.2 µM), usual class: inhibitors | actives 12% (n = 420,000) | AID 686979, 2013; note: nearly all actives have a fitted effect of over 55% in size
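Chicken DT40 Tdp1-/- cells stably complemented with human TDP1 were seeded at 400 cells/well in medium containing 20 nM camptothecin, exposed to pin-transferred compounds, and grown at 37 °C for at least 48 hr. Viability was read as ATP luminescence.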
HT1080NT lethal – qHTS for induction of synthetic lethality in tumor cells producing 2HG: qHTS for the HT-1080-NT fibrosarcoma cell line; HT-1080-NT fibrosarcoma viability, CellTiter-Glo ATP luminescence, 48 h; Potency, µM (series often up to 46.1 µM), actives largely listed as cytotoxic; actives 1.6% (n = 360,000);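 note: NT is the 2HG producing partner of a matched IDH1 knockdown line; nearly all actives have a fitted effect of over 55% in size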
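A 48-hour cytotoxicity screen used HT-1080-NT cells plated 2 hours before compound delivery. ATP-based CellTiter-Glo luminescence measured viability, normalized to DMSO and no-cell controls.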
DT40 TDP1 no CPT – qHTS for Inhibitors of human tyrosyl-DNA phosphodiesterase 1 (TDP1): qHTS in cells in absence of CPT; DT40 Tdp1-/- hTDP1 cells, no CPT, ATP luminescence, 48 h; Potency, µM (series often up to 46.2 µM), usual class: inhibitors; actives 15% (n = 420,000); note: nearly all actives have a fitted effect of over 55% in size
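Growth of hTDP1-complemented DT40 Tdp1-knockout cells is measured by ATP luminescence after at least 48 hr compound exposure at 37 °C, with DMSO substituting for the 20 nM CPT used in the parallel screen.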
ELG1 repair inh – qHTS screen for small molecules that inhibit ELG1-dependent DNA repair in human embryonic kidney (HEK293T) cells expressing luciferase-tagged ELG1. HEK293T ELG1-luciferase reporter, luminescence, 16 h; DNA damage induced by 5-fluorouridine. Potency, µM (top dose mostly 46.1 µM), most hits filed as inhibitors. actives 2.3% (n = 330,000). AID 504467, 2011; note: nearly all actives have a fitted effect of over 55% in size
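Overnight (16 hr) co-exposure of 2,000 cells/well to 5-fluorouridine and compound at 37 °C preceded detection. Luciferase was quantified via ONE-Glo luminescence; loss of signal denotes inhibition.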
IL1B secr inh – qHTS for Inhibitors of Inflammasome Signaling: IL-1-beta AlphaLISA Primary Screen. THP-1 LPS/ATP IL-1B secretion, AlphaLISA, 16 h; hits give low values. activity change, % at 57.5 µM. actives 4.7% (n = 360,000). AID 743279, 2014; in the data active = activity change below about -50%; inconclusive = mostly about -30% to -49%
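THP-1 cells pretreated 1 hr with compounds (up to 57.5 uM final), then stimulated with LPS (250 ng/mL final) plus ATP (1.25 mM final); secreted IL-1B measured by AlphaLISA after 16 hr, decreased signal indicating inhibition.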
Hits are given with their value; – = inactive; ? = inconclusive; · = no result shown; [ ] = another dose, or the depositor's remark. Unless noted, calls come from the whole dose curve; as a rule, active = well fitted curve in the direction sought with a large enough effect; inconclusive = small, poorly fitted or top-dose-only effect, or another doubt; inactive = no such curve, though single readings can be large; an effect the other way counts as inactive or inconclusive.

SMILES	HT1080 IDH1KD tx	DT40 TDP1 CPT	HT1080NT lethal	DT40 TDP1 no CPT	ELG1 repair inh	IL1B secr inh
O=C(NCc1cccc(Cl)c1)c1cccc(OC2CCN(C(=O)C3CC3)CC2)c1	–	29µM	?	21µM	?	–
CN(C)CCCNc1ncnc2c1c(-c1ccccc1)cn2-c1ccccc1	?	?	?	?	–	?
Cc1ccc(S(=O)(=O)N(C)C)cc1NC(=O)c1cc(-c2ccncc2)nc2ccccc12	–	?	–	4.1µM	?	–
CC1(C(=O)NS(C)(=O)=O)CCN1C(=O)CC(c1ccccc1)c1ccccc1 (stereo unspecified)	–	–	–	–	·	–
CC(NC(=O)CN(C)Cc1cccc(F)c1)c1ccccc1 (stereo unspecified)	–	–	–	–	–	–
CC(=O)Nc1ccc(Nc2nc(C)c([N+](=O)[O-])c(Nc3ccccc3)n2)cc1	?	23µM	–	18µM	15µM	–
CC(C)(C)c1ccc(S(=O)(=O)N2CCN(c3ccccn3)CC2)cc1	–	?	–	–	–	–
COc1ccccc1-c1oc2ccccc2c1C#CCCO	–	–	–	?	–	–
CCCN(CC1CC1)c1nc(N)c(C#N)c(CC#N)c1C#N	–	?	–	18.4µM	?	–
O=C(CCNC(=O)c1ccccc1Cl)NCC(c1ccc(F)cc1)N1CCOCC1 (stereo unspecified)	–	–	–	–	–	–
COc1ccc(NS(=O)(=O)c2ccc(N3CC(O)=C(c4ccccc4)C3=N)cc2)cc1	–	–	–	–	–	–
Cc1nn(Cc2cccc(C(=O)Nc3ccn(Cc4c(F)c(F)cc(F)c4F)n3)c2)c(C)c1[N+](=O)[O-]	?	?	–	?	21µM	–
CN(C)CCSc1nc2cc(S(=O)(=O)N3CCCCC3)ccc2o1	–	–	–	?	–	–
CC1(c2cccc(Br)c2)NC(=O)N(CC(=O)Nc2ccc(N3CCCCC3)cc2)C1=O (stereo unspecified)	?	?	–	13µM	·	–
CCCCn1c(=NC(=O)c2ccc3c(c2)OCO3)c(C#N)cc2c(=O)n3cccc(C)c3nc21	–[9.24 µM]	7.3µM	–	9.2µM	–	–
COC(=O)c1ccccc1NC(=O)C1CCCN(c2nnc(-n3cccc3)s2)C1 (stereo unspecified)	–	16.4µM	–	20.6µM	?	–
CCc1nnc(NC(=O)CC(C)c2ccccc2)s1 (stereo unspecified)	–	–	–	–	–	–
O=C(Cc1ccccc1)Nc1ccc(NC(=O)c2ccc(Br)cc2)cc1	–	–	–	–	–	–
O=C(CCCl)N1CCN(c2nc(-c3ccccc3)cs2)CC1	–	?	–	16µM	?	–
COc1ccc(C(C)(O)c2nc(-c3cncnc3)cs2)cc1 (stereo unspecified)	–	–	–	–	·	–
CCOC(=O)Cn1c(=N)n(Cc2ccc(C(C)(C)C)cc2)c2ccccc21	·	?	·	13µM	·	·
COc1ccc([C@H]2CC(=O)C=C(c3ccc(SC)cc3)C2)cc1OC	–	9.2µM	–	14.6µM	?	–
N#C/C(=C\c1c(N2CCCCC2)nc2ccccn2c1=O)S(=O)(=O)c1ccccc1	–	–	–	?	–	–
COc1ccc(-n2nc(C(=O)N3CCN(c4ccc(F)cc4)CC3)c3c4ccccc4n(C)c3c2=O)cc1	·	–	·	–	·	·
COc1ccc(OC)c(C(=O)CN2C(=O)N(c3ccc(C)cc3)S(=O)(=O)c3ccccc32)c1	·	–	·	–	·	·
SMILES	HT1080 IDH1KD tx	DT40 TDP1 CPT	HT1080NT lethal	DT40 TDP1 no CPT	ELG1 repair inh	IL1B secr inh
CCC(=O)Oc1cc(C(C)(C)C)cc2cc(-c3nc(-c4ccc(OC)cc4OC)no3)c(=O)oc12	·	?	·	16.4µM	·	·
Cc1ccc(CN(C(=O)c2ccc(Cl)c([N+](=O)[O-])c2)C2CCS(=O)(=O)C2)o1 (stereo unspecified)	–	–	–	–	?	-95
CC1CC(C)CN(C(=O)c2nn(C)c3c2CSc2ccccc2-3)C1 (stereo unspecified)	–	?	–	23.1µM	?	–
COc1ccc(C(=O)/C=C/c2ccccc2)c(O)c1	–	?	–	23µM	?	-99
COc1cc(CNCCSc2nnnn2C)cc(Br)c1OCc1ccccc1F	–	–	–	?	?	–
Cc1cccc(OCCCn2c(=O)sc3ccccc32)c1	–	–	–	–	?	–
Cc1cccc(N2CCN(c3nc4ccccc4c4nnc(C)n34)CC2)c1C	·	13µM	·	12µM	·	·
Cc1nc2ccccc2c(=O)n1NC(=O)c1c(O)c2c(n(CC(C)C)c1=O)CCCC2	?	?	20µM	20.6µM	–	–
COCCN1Cc2cccc(C(=O)Nc3ccc(C)cc3)c2C1=O	–	–	–	?	–	-68
O=C(CSCc1ccc(Br)cc1)Nc1ccccc1C(=O)N1CCOCC1	–	?	–	16.4µM	·	–
O=S1(=O)CC(N2CCCCC2)CN1CCc1ccccc1 (stereo unspecified)	–	?	–	–	·	–
CCOC(=O)c1c(CN2CCN(C)CC2)n(-c2ccccc2)c2cc(Br)c(O)cc12	–	?	–	23µM	–	–
C[C@@H]1CN([C@@H](C)CO)S(=O)(=O)c2ccc(Br)cc2O[C@@H]1CN(C)Cc1ccccn1	–	?	–	?	·	–
O=C(Cc1ccc2c(c1)OCCO2)N1CCN(c2ccccc2)CC1	–	–	–	?	–	–
N=c1n(CCN2CCCCC2)c2ccccc2n1CC(=O)c1cccs1	?	18.4µM	?	20.6µM	–	-76.4
O=S(=O)(c1ccc(Br)s1)N1CCC(Cc2ccccc2)CC1	–	14µM	–	?	–	–
C[C@H](CO)N1C[C@H](C)[C@@H](CN(C)Cc2ccc(-c3ccccc3)cc2)Oc2c(NS(=O)(=O)c3ccccc3)cccc2C1=O	–	21µM	–	18µM	–	?
Cc1ccc(S(=O)(=O)N(C)C)cc1NC(=O)COc1ccc(-c2nnco2)cc1	–	–	–	–	–	–
COC(=O)c1cccc(CN2C(=O)SC(Nc3ccc(Br)cc3)C2=O)c1 (stereo unspecified)	·	–	·	–	·	·
Cc1ccc(NC(=O)C2CCN(S(=O)(=O)c3cnc[nH]3)CC2)cc1C	–	–	–	–	–	–
O=C(NCCc1ccc(Cl)cc1)C1CCN(S(=O)(=O)c2ccc(Br)s2)CC1	–	–	–	?	?	–
CCc1ccc(-c2nc(CN3CCC(C(=O)N4CCN(c5ccccc5)CC4)CC3)c(C)o2)cc1	–	?	–	16µM	?	?
